This passage reports composite z-score and z-score results from PubChem BioAssay.

Calls of active or inactive are those of the source.

Experiment [1] has as its system Plasmodium falciparum Sir2 (PF13_0152, Sir2A). Briefly: pfSir2 binders on small-molecule microarrays, primary screen, biochemical, small-molecule microarray, 635 nm fluorescence (AID 1098).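 Note: score merges spot fluorescence intensity with its signal-to-noise ratio.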 Particulars: small-molecule microarray binding, fluorescence 635 nm; higher = more signal.
The nature of experiment [2]: small-molecule microarray binders of probe aDKK1, primary screen, biochemical, biotinylated probe, 635/667 nm fluorescence (AID 1099).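 Note: score merges 667nm spot fluorescence with signal to noise across triplicate slides; reference of the scale not given here.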 Conditions: higher = more signal.
A short description of experiment [3]: small-molecule microarray binders of probe aCHRDL2, primary screen, biochemical, biotinylated probe, 635/667 nm fluorescence (AID 1100). Conditions: higher = more signal.
Experiment [4] can be described thus: splicing luciferase reporter signal modulators, primary screen, spliceosome inhibition project, cell-based, HEK293, splice +/- reporter (AID 1101).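 Note: HEK293 cells carrying a splicing-competent luciferase reporter gene; test concentration not given here.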 Conditions: luminescence, 24 h, higher = more signal, called active from +8 up or from −8 down. Background: A reporter such as luciferase makes a cellular process visible.
Experiment [5] deals with Fibroblast growth factor 10 (Homo sapiens) (UniProt O15520). Description: FGF10 binders on small-molecule microarrays, primary screen, biochemical, small-molecule microarray, 635 nm fluorescence (AID 1102). Conditions: FGF10 binding, fluorescence 635 nm, higher = more signal.
In experiment [6] the test system is glycogen synthase kinase-3 (GSK3A per assay name; protocol says GSK3B). Briefly: GSK3 binders on small-molecule microarrays, primary screen, biochemical, small-molecule microarray, 635 nm fluorescence, GSK3A (AID 1103). Note: the record names both GSK3A and GSK3B. Conditions: small-molecule microarray binding, fluorescence 635 nm; higher = more signal.
Experiment [7] addresses Epidermal growth factor receptor (Homo sapiens) (UniProt P00533). Description: EGFR binders on small-molecule microarrays, primary screen, biochemical, small-molecule microarray, 635 nm fluorescence (AID 1104).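 Note: score merges 667 nm emission intensity with spot signal to noise over triplicate slides.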 Particulars: EGFR binding, higher = more signal.
Experiment [8] addresses Follistatin-related protein 3 (Homo sapiens) (UniProt O95633). Description: FSTL3 binders on small-molecule microarrays, primary screen, biochemical, small-molecule microarray, 635 nm fluorescence (AID 1105).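 Note: score merges emission near 667 nm and signal to noise per printed spot across three slides.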 Particulars: FSTL3 binding, higher = more signal.
In experiment [9] the target is Dickkopf-related protein 1 (Homo sapiens) (UniProt O94907). Briefly: DKK1 binders on small-molecule microarrays, primary screen, biochemical, small-molecule microarray, 635 nm fluorescence scan (AID 1106).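 Note: score merges emission near 667 nm with signal to noise over three replicate slides.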 Conditions: DKK1 binding, higher = more signal.
Experiment [10] relates to Inhibin beta A chain (activin A). Description: INHBA (activin A) binders on microarrays, primary screen, biochemical, small-molecule microarray, 635 nm fluorescence scan (AID 1107).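 Note: mouse activin A protein probed at 4.33 µg/mL on printed slides; score merges bound-protein fluorescence near 667 nm with spot signal-to-noise.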 Conditions: small-molecule microarray binding, higher = more signal.

Epidermal growth factor receptor (Homo sapiens), sequence (P00533 whole entry, looked up): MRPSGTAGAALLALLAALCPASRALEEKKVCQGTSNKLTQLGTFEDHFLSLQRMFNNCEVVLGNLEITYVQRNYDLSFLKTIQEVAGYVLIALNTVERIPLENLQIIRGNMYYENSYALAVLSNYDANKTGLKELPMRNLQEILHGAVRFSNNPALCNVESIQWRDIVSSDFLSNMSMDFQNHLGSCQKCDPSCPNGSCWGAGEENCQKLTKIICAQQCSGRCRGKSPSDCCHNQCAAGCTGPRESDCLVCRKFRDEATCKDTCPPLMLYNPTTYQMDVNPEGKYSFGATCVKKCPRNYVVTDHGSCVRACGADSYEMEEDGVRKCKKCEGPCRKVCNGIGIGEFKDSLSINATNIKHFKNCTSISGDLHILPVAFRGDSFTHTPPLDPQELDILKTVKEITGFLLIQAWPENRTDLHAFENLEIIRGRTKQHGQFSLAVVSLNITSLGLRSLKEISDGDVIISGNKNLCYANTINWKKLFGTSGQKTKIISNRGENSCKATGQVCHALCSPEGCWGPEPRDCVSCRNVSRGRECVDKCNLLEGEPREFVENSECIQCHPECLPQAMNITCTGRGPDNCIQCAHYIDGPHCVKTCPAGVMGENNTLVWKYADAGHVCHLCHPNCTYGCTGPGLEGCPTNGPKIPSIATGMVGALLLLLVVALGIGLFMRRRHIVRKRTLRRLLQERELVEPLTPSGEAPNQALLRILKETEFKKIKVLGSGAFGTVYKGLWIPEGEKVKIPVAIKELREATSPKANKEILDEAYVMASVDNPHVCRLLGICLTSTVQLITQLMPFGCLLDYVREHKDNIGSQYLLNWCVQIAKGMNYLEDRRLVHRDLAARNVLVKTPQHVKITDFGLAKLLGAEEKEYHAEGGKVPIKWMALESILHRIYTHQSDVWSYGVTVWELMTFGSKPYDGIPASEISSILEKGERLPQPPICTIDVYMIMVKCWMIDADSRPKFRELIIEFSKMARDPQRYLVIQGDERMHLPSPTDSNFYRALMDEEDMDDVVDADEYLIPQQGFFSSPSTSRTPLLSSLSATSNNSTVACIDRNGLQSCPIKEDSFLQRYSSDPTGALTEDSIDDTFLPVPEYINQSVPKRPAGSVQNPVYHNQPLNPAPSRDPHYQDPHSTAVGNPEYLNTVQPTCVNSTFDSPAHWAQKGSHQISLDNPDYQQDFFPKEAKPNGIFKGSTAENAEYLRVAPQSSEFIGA
Dickkopf-related protein 1 (Homo sapiens), sequence (O94907 whole entry, looked up): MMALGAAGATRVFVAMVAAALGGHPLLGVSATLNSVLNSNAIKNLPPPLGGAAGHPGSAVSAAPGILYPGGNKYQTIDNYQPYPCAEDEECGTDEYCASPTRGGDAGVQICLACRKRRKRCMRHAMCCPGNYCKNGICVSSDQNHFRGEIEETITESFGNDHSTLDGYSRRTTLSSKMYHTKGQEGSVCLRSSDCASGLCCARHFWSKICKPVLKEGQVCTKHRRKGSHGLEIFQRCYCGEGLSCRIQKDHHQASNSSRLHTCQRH
Fibroblast growth factor 10 (Homo sapiens), sequence (O15520 whole entry, looked up): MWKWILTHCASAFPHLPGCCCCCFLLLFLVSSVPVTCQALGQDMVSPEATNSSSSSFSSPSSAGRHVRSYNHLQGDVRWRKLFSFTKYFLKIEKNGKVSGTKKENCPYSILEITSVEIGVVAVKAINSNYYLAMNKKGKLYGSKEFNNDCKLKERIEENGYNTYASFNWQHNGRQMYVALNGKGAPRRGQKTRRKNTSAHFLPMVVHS
Follistatin-related protein 3 (Homo sapiens), sequence (O95633 whole entry, looked up): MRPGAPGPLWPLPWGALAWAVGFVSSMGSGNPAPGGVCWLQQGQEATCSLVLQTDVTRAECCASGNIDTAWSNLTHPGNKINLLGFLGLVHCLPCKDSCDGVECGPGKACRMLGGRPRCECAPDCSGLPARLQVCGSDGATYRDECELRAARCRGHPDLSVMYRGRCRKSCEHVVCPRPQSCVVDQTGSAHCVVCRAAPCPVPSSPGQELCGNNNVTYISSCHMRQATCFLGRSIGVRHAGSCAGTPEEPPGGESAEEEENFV

Take `O=C(N1CCOCC1)[C@@]1(Cc2ccccc2)COC(c2ccc(OCCCO)cc2)=N1`: the composite z-score is 0.666 in experiment [1]; 1.23 in [2]; 0.84 in experiment [3]; 0.132 in [5]; 0.983 in [6]; -0.309 in experiment [7]. For the same molecule, the results for the composite z-score in [8], in experiment [9] and in [10] were -0.65, -0.161 and 0.573, respectively. Moreover, in experiment [4], the z-score was -0.694 (inactive).
On to `CO[C@H]1O[C@H](CO)[C@@H](OC(=O)Nc2ccccc2)[C@H](OC(=O)Nc2ccccc2)[C@H]1OC(=O)Nc1ccccc1`, for which the composite z-score in [1] is 1.48; in experiment [2], -0.0074; in experiment [3], -0.0165; in experiment [5] it was 1.48; in experiment [6], 1.25; in experiment [7], 0.0428. Further, the results for the composite z-score in experiment [8], in experiment [9] and in experiment [10] were 0.41, 0.183 and 0.232, respectively. Further, the z-score in [4] is -0.405 (inactive).
Regarding `COc1ccc(C(=O)Nc2ccc(CN3C(=O)[C@@]4(O[C@@H](CCn5cc(CCO)nn5)[C@H]([Si](C)(C)c5ccc(OC)cc5)[C@H]4C)c4ccccc43)cc2)cc1`, the composite z-score in experiment [1] worked out at 1.36; in experiment [2] it was 0.635; in [3], 0.559; in [5], 0.939; in [6], 1.14; in experiment [7] it was 0.492. Besides, the composite z-score in [8] was determined as 1.28; in experiment [9], 1; in [10], 1.57. The z-score in experiment [4] is -1.8 (inactive).
`Cc1ccc(S[C@]2(C(=O)NC3CC3)CC(=O)N(C(C)C)[C@@H]2c2ccc(CO)cc2I)cc1`: the composite z-score was 1.37 in [1]; -0.299 in [2]; 0.812 in [3]; 0.377 in experiment [5]; -0.122 in experiment [6]; -0.638 in experiment [7]. For the same molecule, the composite z-score in experiment [8] was 0.101; in [9], -1.37; in [10] it was 0.318. Moreover, in [4], the z-score is -1.89 (inactive).
Consider `CCCCC(O)C1C=CC2C(=O)N(c3ccccc3)C(=O)C2N1Nc1ccc(C#N)cc1` (stereo not given), for which the composite z-score in [1] turned out to be 1.11; in [2], 1.12; in [3], 0.906; in experiment [5], 0.398; in experiment [6], 0.383; in experiment [7], 0.0738. Further, the figures for the composite z-score in [8], in experiment [9] and in experiment [10] were -0.0673, -0.579 and 0.513, respectively. In addition, the z-score in experiment [4] was 0.12 (inactive).
As to `O=C1O[C@H](c2ccccc2)[C@H](c2ccccc2)N2[C@H]1[C@@H](C(=O)N1CCN(c3ncccn3)CC1)[C@]1(C(=O)Nc3ccc(C#CCCO)cc31)[C@H]2c1ccc(O)cc1`, the composite z-score in [1] is 0.772; in experiment [2], -0.238; in [3], 0.422; in [5] it was 1.06; in [6], -0.906; in experiment [7], 0.397. Further, the composite z-score is 0.0936 in experiment [8], 0.359 in experiment [9] and -0.0667 in [10]. In experiment [4], the z-score was -0.057 (inactive).
`COCCOC(=O)N1C(=O)[C@@]2(c3cc(C#CC4(O)CCCCCC4)ccc31)[C@H](c1ccc(O)cc1)N1[C@H](c3ccccc3)[C@H](c3ccccc3)OC(=O)[C@H]1[C@@H]2C(=O)N1CCCCCCC1`: the composite z-score came to 1.08 in experiment [1]; 1.2 in [2]; 0.771 in experiment [3]; 1.28 in experiment [5]; 1.29 in [6]; 0.314 in [7]. The results for the composite z-score in experiment [8], in experiment [9] and in experiment [10] were 1.05, 0.112 and 1.72, respectively. For the same molecule, in experiment [4], the z-score is -0.803 (inactive).
For `COCCOC(=O)N1C(=O)[C@@]2(c3cc(C#CCC(C(=O)OC)C(=O)OC)ccc31)[C@H](c1ccc(O)cc1)N1[C@H](c3ccccc3)[C@H](c3ccccc3)OC(=O)[C@H]1[C@@H]2C(=O)Nc1nc2ccccc2s1`, the composite z-score in experiment [1] was found to be 1.54; in [2] it was 0.595; in experiment [3], 0.481; in experiment [5], 0.972; in experiment [6] it was 1.27; in experiment [7] it was 0.594. Besides, the composite z-score in experiment [8] came to 1.38; in experiment [9], 0.91; in experiment [10] it was 1.11. The z-score in experiment [4] is -1.12 (inactive).
Regarding `CC(C)C[C@@H]1NC(=O)[C@@]23C(=O)N[C@@H](Cc4ccccc4)C2[C@H](C)[C@@]2(C)O[C@H]2C3/C=C/C/C=C\CNC(=O)CNC1=O` (stereo not given in full), the composite z-score in experiment [1] was 1.19; in experiment [2], -0.268; in [3] it was -0.51; in experiment [5] it was 0.452; in [6], 0.202; in experiment [7], 0.127. In addition, the composite z-score in experiment [8] is 0.768; in experiment [9], 0.268; in [10], 1.4. In addition, in [4], the z-score is 0.103 (inactive).
On to `COc1ccc(C(O)C2C=CC3C(=O)N(c4ccccc4)C(=O)C3N2Nc2ccc(C#N)cc2)cc1OCc1ccccc1` (stereo not given), for which the composite z-score in experiment [1] amounted to 1.09; in [2] it was 1.31; in experiment [3] it was 1.42; in experiment [5], 0.372; in experiment [6] it was 0.564; in [7], 0.0706. Further, the composite z-score is 0.727 in experiment [8], -0.463 in [9] and 0.898 in experiment [10]. Besides, the z-score in [4] was 0.471 (inactive).
`COCCCNC(=O)[C@@H]1c2ccccc2C(=O)N(Cc2ccc(OC(F)(F)F)cc2)[C@H]1c1ccc(CO)cc1`: the composite z-score in [1] was 0.499; in experiment [2] it was 0.21; in experiment [3] it was 0.215; in experiment [5], 0.393; in experiment [6] it was 0.723; in experiment [7] it was 0.0725. For the same molecule, the composite z-score is 0.481 in experiment [8], 0.743 in [9] and 0.639 in experiment [10]. Also, the z-score in [4] is 0.0366 (inactive).
Regarding `CC(C)OC(=O)CC(=O)CC(O)c1cccc([N+](=O)[O-])c1` (stereo not given), the composite z-score in experiment [1] is 0.784; in [2] it was 0.645; in experiment [3], 0.851; in experiment [5], 0.366; in [6] it was 0.814; in [7], -0.113. Also, the composite z-score in [8] was 0.753; in experiment [9], -0.229; in experiment [10] it was 0.916. Further, in [4], the z-score was -2.86 (inactive).
`O=C1O[C@@H](c2ccccc2)[C@@H](c2ccccc2)N2[C@@H](c3ccc(OCCO)cc3)[C@]3(C(=O)Nc4ccc(C#CC5(O)CCCCCC5)cc43)[C@@H](C(=O)Nc3nc4ccccc4s3)[C@H]12`: the composite z-score was 0.943 in experiment [1]; 0.552 in experiment [2]; 0.662 in [3]; 1.39 in [5]; 1.31 in [6]; 0.533 in experiment [7]. Further, the composite z-score came to 1.38 in experiment [8], 0.553 in [9] and 0.541 in experiment [10]. For the same molecule, the z-score in experiment [4] is -0.102 (inactive).
Consider `CN(C)CCCC[C@@H]1NC(=O)[C@@H]2C[C@H](C(=O)NCCCCCCNC(=O)CS)[C@H](c3ccc(O)cc3)N2C1=O`, for which the composite z-score in experiment [1] is 0.73; in experiment [2], -0.165; in [3] it was -0.294; in experiment [5] it was 1.34; in experiment [6] it was 1.24; in experiment [7] it was 0.954. For the same molecule, the composite z-score in experiment [8] worked out at 0.997; in experiment [9], 1.31; in experiment [10] it was 0.277. In addition, the z-score in experiment [4] was 1.06 (inactive).
For the molecule `CC(C)=CCCC(C)=CC(O)C1C=CC2C(=O)NC(=O)C2N1Nc1ccc(Cl)cc1Cl` (stereo not given), the composite z-score in experiment [1] worked out at 0.44; in [2], 0.34; in experiment [3], 0.992; in experiment [5], 0.499; in [6] it was 0.0742; in experiment [7], 0.542. Also, the composite z-score in experiment [8] was 1.1; in experiment [9], 0.153; in experiment [10] it was 1.44. Further, the z-score in experiment [4] was 1.22 (inactive).
